Unmarked numbers belong to inactive results. The rule behind the calls is not given here. Bounds are passed on as bounds.
Potency is the fitted concentration of half-maximal effect.

In the assay the test system is HIV-1 nucleocapsid protein NCp7 (binding to TG oligonucleotide). Kind of assay: HIV Nucleocapsid (AID 346).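 Note: potency is for inhibitors that block NC binding and lower polarization.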 To be noted: HIV-1 NC / fluorescein-TGTGTGTG probe, fluorescence polarization. In outline: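 HIV-1 NC (100 nM) binding to fluorescein-labelled ssDNA TG4xF (10 nM) in Hepes pH 7.5, 250mM NaCl, 1uM ZnCl2, TCEP and 2-mercaptoethanol; compounds pin-transferred, 1 hr room temperature, fluorescence polarization read on CCD imager.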
With `COc1ccc(C(=O)N2CCC3(CCCN(c4ccccn4)C3)CC2)cc1`, the Potency is above 20 µM.

For `COc1ccc(CNc2ncncc2-c2ccccc2C(F)(F)F)c(OC)c1`, the Potency is above 20 µM.

In the case of `FC(F)(F)c1ccccc1-c1cncnc1NCc1cccs1`, the Potency was above 20 µM.

Regarding `CC(C)CN1CCCC2(CCN(S(=O)(=O)c3ccccc3)CC2)C1`, the Potency was above 20 µM.

Turning to `Cc1noc(C)c1-c1ccc2ncnc(NCc3cccnc3)c2c1`, the Potency is above 20 µM.

With `Cc1cccc(CNc2ncnc3ccc(-c4cccc(C#N)c4)cc23)c1`, the Potency is above 20 µM.

In the case of `COc1cccc(Nc2ncc3nc(-c4cc(F)cc(F)c4)c(=O)n(C[C@H]4CCCO4)c3n2)c1`, the Potency is above 20 µM.

As to `O=S(=O)(c1ccccc1)N1CCC2(CCN(Cc3ccncc3)CC2)CC1`, the Potency was above 20 µM.

In the case of `O=C(c1csnn1)N1CCC2(CC1)CCN(c1ccccn1)CC2`, the Potency is above 20 µM.

On to `CCNc1ncc2nc(-c3cccc(C#N)c3)c(=O)n(Cc3cccc(OC)c3)c2n1`, for which the Potency is 17.7 µM.

Turning to `O=c1c(-c2cccs2)nc2cnc(N3CCOCC3)nc2n1CCc1ccccc1`, the Potency was above 20 µM.

`Cc1nc2cnc(N3CCN(C)CC3)nc2n(C)c1=O`: the Potency was above 20 µM.

Take `CN(C)Cc1ccccc1-c1cc(N(C)Cc2ccco2)ncn1`: the Potency is above 20 µM.

On to `COC(=O)N1CCC2(CC1)CN(C(=O)Nc1ccc(OC)cc1)C2`, for which the Potency was above 20 µM.

In the case of `CC(=O)NCCNc1ncncc1-c1ccc(N(C)C)cc1`, the Potency was above 20 µM.

Regarding `c1nc(N2CCOCC2)c2cc(-c3ccoc3)ccc2n1`, the Potency was above 20 µM.

For `O=S(=O)(c1ccccc1)N1CCC2(CC1)CN(Cc1nccs1)C2`, the Potency was above 20 µM.

`CN(C)Cc1ccccc1-c1ccc2ncnc(NCc3cccs3)c2c1`: the Potency was above 20 µM.

With `Cc1noc(C)c1-c1ccc2ncnc(N3CCN(C)CC3)c2c1`, the Potency is above 20 µM.

As to `CS(=O)(=O)Nc1cccc(-c2nc(-n3ccnc3)c3ccccc3n2)c1`, the Potency was above 20 µM.

On to `COc1ccccc1CN1CCCC2(CCN(S(=O)(=O)c3ccccc3)CC2)C1`, for which the Potency was above 20 µM.

`O=C(Nc1cccc(F)c1)N1CC[C@@]2(CCCN(C(=O)c3cccc(F)c3)C2)C1`: the Potency was above 20 µM.

`Cc1cnc(CNc2ccnc(-c3ccccc3C(F)(F)F)n2)cn1`: the Potency is above 20 µM.

As for `Cc1cnc(CNc2nc(-c3ccc4c(c3)OCO4)nc3ccccc23)cn1`, the Potency is above 20 µM.

Consider `COc1ccc(-n2c(=O)c(C)nc3cnc(N4CCNCC4)nc32)cc1`, for which the Potency was above 20 µM.

In the case of `COc1ccc(-n2c(=O)c(-c3ccc(Cl)cc3)nc3cnc(N4CCNCC4)nc32)cc1`, the Potency was above 20 µM.

As to `COc1ccc(C(=O)N2CCC3(CCCN(Cc4ccccc4OC)C3)CC2)cc1`, the Potency is above 20 µM.

In the case of `O=C(c1cc(C(F)(F)F)cc(C(F)(F)F)c1)N1CCC2(CC1)CN(Cc1ccccc1)C2`, the Potency was above 20 µM.

`c1cncc(-c2ccc3ncnc(NCCN4CCOCC4)c3c2)c1`: the Potency was above 20 µM.

With `COc1ncc2nc(-c3ccc(F)cc3)c(=O)n(Cc3ccc(F)cc3)c2n1`, the Potency was above 20 µM.

With `O=C(Nc1ccccc1)N1CCCC2(CCN(C(=O)c3cc(C(F)(F)F)cc(C(F)(F)F)c3)CC2)C1`, the Potency was above 20 µM.

Regarding `O=C(Nc1ccccc1)N1CC2(CCN(C(=O)c3cccc(F)c3)CC2)C1`, the Potency was above 20 µM.

In the case of `Cc1cccc(CNc2ccnc(-c3ccoc3)n2)c1`, the Potency is above 20 µM.

For the compound `COCCn1c(=O)c(-c2cc(F)cc(F)c2)nc2cnc(Oc3cccc(Cl)c3)nc21`, the Potency is above 20 µM.

Consider `Cc1noc(C)c1-c1ccc2ncnc(N3CCOCC3)c2c1`, for which the Potency is above 20 µM.

For the compound `CCNc1ncc2nc(-c3ccc(Cl)cc3)c(=O)n(-c3ccc(OC)cc3)c2n1`, the Potency was above 4 µM.

Take `COc1ccc(C(=O)N2CCC3(CCN(CC(C)C)CC3)CC2)cc1`: the Potency was above 20 µM.

Take `O=C(Nc1ccccc1)N1CCC2(CC1)CCN(C(=O)c1cnccn1)CC2`: the Potency was above 20 µM.

`Cc1cccc(CNc2ccnc(-c3cccnc3)n2)c1`: the Potency is above 20 µM.

In the case of `FC(F)(F)c1ccccc1-c1ccc2ncnc(N3CCOCC3)c2c1`, the Potency is above 20 µM.

(Values after PubChem BioAssay (NCATS).)
